According to PubChem BioAssay (NCI):
The panel holds about 83,000 compounds, 20% with a hit somewhere; the sample as a whole holds those more often.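 For each line, cells grew in 96-well plates with the test compound present at a single concentration for 48 hours.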 Calls of active or inactive are those of the source. Rule for the calls: active = growth percent below 10; inactive = the rest.

How the values were obtained:
Assay in all cases: NCI-60 one-dose screen, 48 h (100 = growth as untreated, 0 = no growth, -100 = all killed)
NCI-H23 lung = conditions: 10 µM unless noted
NCI-H226 lung = conditions: 10 µM unless noted
NCI-H322M lung = conditions: 10 µM unless noted
NCI-H460 lung = conditions: 10 µM unless noted
HOP-92 NSCLC = conditions: 10 µM
NCI-H522 lung = conditions: 10 µM
A549/ATCC NSCLC = conditions: 10 µM unless noted
786-0 renal = conditions: 10 µM unless noted
COLO 205 colon = conditions: 10 µM unless noted
DU-145 prostate = conditions: 10 µM unless noted
K-562 leukemia = conditions: 10 µM unless noted
MALME-3M melanoma = conditions: 10 µM unless noted
MDA-MB-231 breast = conditions: 10 µM unless noted
RXF 393 renal = conditions: 10 µM unless noted
SF-268 CNS = conditions: 10 µM unless noted
SF-295 CNS = conditions: 10 µM unless noted
SF-539 CNS = conditions: 10 µM unless noted
UACC-257 melanoma = conditions: 10 µM unless noted
M14 melanoma = conditions: 10 µM unless noted

Measured: growth

O=C(/C=C/c1ccc(Br)cc1)c1ccccc1
inactive: NCI-H23 lung 97.9% | NCI-H226 lung 90.8% | NCI-H322M lung 106% | NCI-H460 lung 101% | HOP-92 NSCLC 96.2% | NCI-H522 lung 77.8% | A549/ATCC NSCLC 73% | 786-0 renal 85.1% | COLO 205 colon 109% | DU-145 prostate 95.6% | K-562 leukemia 59.4% | MALME-3M melanoma 104% | MDA-MB-231 breast 101% | RXF 393 renal 98.7% | SF-268 CNS 90.9% | SF-295 CNS 96.7% | SF-539 CNS 100% | UACC-257 melanoma 84.3% | M14 melanoma 87.6%

O=C(/C=C1\C(=O)N(Cc2ccc([N+](=O)[O-])cc2)c2ccccc21)c1ccc(OCCN2CCCC2)cc1
inactive: NCI-H23 lung 69.2% | NCI-H226 lung 78.5% | NCI-H322M lung 66.2% | NCI-H460 lung 91.4% | HOP-92 NSCLC 46.2% | NCI-H522 lung 38.5% | A549/ATCC NSCLC 93.4% | 786-0 renal 69.7% | COLO 205 colon 81% | DU-145 prostate 42.9% | MALME-3M melanoma 46.8% | MDA-MB-231 breast 66.5% | RXF 393 renal 56.7% | SF-268 CNS 76.9% | SF-295 CNS 95.6% | SF-539 CNS 67.6% | UACC-257 melanoma 88.4% | M14 melanoma 70.2%
active: K-562 leukemia 1.78%

C/C(=N\Nc1ccc(Cl)cn1)c1ccc2ccccc2n1
active: NCI-H226 lung -5.19% | NCI-H460 lung 3.21% | A549/ATCC NSCLC 4.29% | COLO 205 colon 9.81% | K-562 leukemia 5.97% | SF-295 CNS 2.94% | SF-539 CNS 3.44% | UACC-257 melanoma -19.9% | M14 melanoma 0.159%
inactive: NCI-H23 lung 21% | NCI-H322M lung 16.4% | HOP-92 NSCLC 34.4% | NCI-H522 lung 11.9% | 786-0 renal 12.9% | DU-145 prostate 19.9% | MALME-3M melanoma 10.6% | MDA-MB-231 breast 31.5% | RXF 393 renal 30.5% | SF-268 CNS 10.3%

Clc1ccc(N/N=C(\c2ccccc2)c2ccccn2)nc1
inactive: NCI-H23 lung 19.2% | NCI-H322M lung 16.3% | HOP-92 NSCLC 31.3% | 786-0 renal 12.7% | COLO 205 colon 15.9% | DU-145 prostate 22.7% | MALME-3M melanoma 20% | MDA-MB-231 breast 37% | RXF 393 renal 24.6% | SF-268 CNS 10.5%
active: NCI-H226 lung 5.46% | NCI-H460 lung 1.31% | NCI-H522 lung 1.35% | A549/ATCC NSCLC 3.53% | K-562 leukemia 7.96% | SF-295 CNS 1.66% | SF-539 CNS -0.842% | UACC-257 melanoma -7.64% | M14 melanoma -6.53%

CCOC(=O)c1ccc2n1CCCc1cnc(NC(C)=O)nc1-2
inactive: NCI-H23 lung 112% | NCI-H226 lung 82.4% | NCI-H322M lung 110% | NCI-H460 lung 112% | HOP-92 NSCLC 82.2% | NCI-H522 lung 97% | A549/ATCC NSCLC 109% | 786-0 renal 99.4% | COLO 205 colon 122% | DU-145 prostate 111% | K-562 leukemia 102% | MALME-3M melanoma 110% | MDA-MB-231 breast 106% | RXF 393 renal 96.6% | SF-268 CNS 96.2% | SF-295 CNS 100% | SF-539 CNS 95.1% | UACC-257 melanoma 115% | M14 melanoma 99.9%

Cc1nc(NC(=S)Nc2ccc(F)cc2)sc1C(=O)NNC(=S)Nc1ccc(F)cc1
inactive: NCI-H23 lung 38% | NCI-H226 lung 60.7% | NCI-H322M lung 86.8% | NCI-H460 lung 70.2% | HOP-92 NSCLC 19.7% | NCI-H522 lung 33.9% | A549/ATCC NSCLC 66.2% | 786-0 renal 18.9% | COLO 205 colon 85.9% | DU-145 prostate 82% | K-562 leukemia 51.4% | MALME-3M melanoma 125% | MDA-MB-231 breast 77.9% | RXF 393 renal 94% | SF-268 CNS 92.4% | SF-295 CNS 40.6% | SF-539 CNS 93.8% | UACC-257 melanoma 82.1% | M14 melanoma 51%

c1ccc(C(=NNc2nc3ccccc3o2)c2ccccn2)nc1
inactive: NCI-H23 lung 10.8% | NCI-H322M lung 13.3% | HOP-92 NSCLC 34.4% | NCI-H522 lung 20.9% | COLO 205 colon 18% | DU-145 prostate 20.3% | K-562 leukemia 10.9% | MALME-3M melanoma 19.5% | MDA-MB-231 breast 29.7% | RXF 393 renal 16.4%
active: NCI-H226 lung -2.97% | NCI-H460 lung 3.05% | A549/ATCC NSCLC 6.29% | 786-0 renal 6.88% | SF-268 CNS 7.72% | SF-295 CNS 0.423% | SF-539 CNS 2.62% | UACC-257 melanoma -1.59% | M14 melanoma -4.91%

CCCCCCCCc1ccc(OCCOCC[N+](C)(C)CC)cc1 (tested in a mixture with another compound)
active: HOP-92 NSCLC 6.23% | NCI-H522 lung 3.68% | COLO 205 colon -42.1% | MALME-3M melanoma -19.9%
inactive: NCI-H23 lung 26.8% | NCI-H226 lung 56.5% | NCI-H322M lung 94% | NCI-H460 lung 39.9% | A549/ATCC NSCLC 69.5% | 786-0 renal 87.8% | DU-145 prostate 64.5% | K-562 leukemia 22.8% | MDA-MB-231 breast 22.2% | RXF 393 renal 50.3% | SF-268 CNS 23% | SF-295 CNS 97.2% | SF-539 CNS 18.4% | UACC-257 melanoma 12.9% | M14 melanoma 44.5%

O=C(Nc1cccc2[nH]c(C(F)(F)F)nc12)c1ccc(F)cc1
active: HOP-92 NSCLC -9.1%
inactive: NCI-H23 lung 83.7% | NCI-H226 lung 86.1% | NCI-H322M lung 101% | NCI-H460 lung 55% | NCI-H522 lung 51.3% | A549/ATCC NSCLC 72.8% | 786-0 renal 91.9% | COLO 205 colon 95.1% | DU-145 prostate 88.3% | K-562 leukemia 24.8% | MALME-3M melanoma 74% | MDA-MB-231 breast 83.7% | RXF 393 renal 88% | SF-268 CNS 86.1% | SF-295 CNS 86.6% | SF-539 CNS 80% | UACC-257 melanoma 89.7% | M14 melanoma 92%

Cc1nc2c(nnn2-c2ccccc2)c2nc(-c3ccccc3)oc(=O)c12
inactive: NCI-H23 lung 109% | NCI-H226 lung 99.8% | NCI-H322M lung 103% | NCI-H460 lung 116% | HOP-92 NSCLC 107% | NCI-H522 lung 105% | A549/ATCC NSCLC 116% | 786-0 renal 101% | COLO 205 colon 115% | DU-145 prostate 117% | K-562 leukemia 106% | MALME-3M melanoma 115% | MDA-MB-231 breast 109% | RXF 393 renal 109% | SF-268 CNS 108% | SF-295 CNS 101% | SF-539 CNS 97.7% | UACC-257 melanoma 123% | M14 melanoma 102%

Nc1cc2c(cc1Br)[nH]c(=O)c1ccccc12
inactive: NCI-H23 lung 54.4% | NCI-H226 lung 54.8% | NCI-H322M lung 83.8% | NCI-H460 lung 38.4% | HOP-92 NSCLC 35% | NCI-H522 lung 43% | A549/ATCC NSCLC 29.3% | 786-0 renal 58.6% | COLO 205 colon 68.1% | DU-145 prostate 27.8% | K-562 leukemia 40.7% | MALME-3M melanoma 26.3% | MDA-MB-231 breast 32% | RXF 393 renal 22% | SF-268 CNS 51.3% | SF-295 CNS 74.8% | SF-539 CNS 110% | UACC-257 melanoma 45.8% | M14 melanoma 22%

COC1NC(Cl)=C(C#N)C(C#N)(C#N)C1(C)C (centres undefined)
active: RXF 393 renal 3.25%
inactive: NCI-H23 lung 108% | NCI-H226 lung 108% | NCI-H322M lung 121% | NCI-H460 lung 114% | HOP-92 NSCLC 97.2% | NCI-H522 lung 104% | A549/ATCC NSCLC 109% | 786-0 renal 87.2% | COLO 205 colon 124% | DU-145 prostate 94.2% | K-562 leukemia 77.1% | MALME-3M melanoma 146% | MDA-MB-231 breast 88.6% | SF-268 CNS 122% | SF-295 CNS 115% | SF-539 CNS 92.3% | UACC-257 melanoma 102% | M14 melanoma 59.1%

c1cc[c]([Bi]([c]2ccccc2)[c]2ccccc2)cc1
inactive: NCI-H23 lung 93.9% | NCI-H226 lung 95.8% | NCI-H322M lung 88% | NCI-H460 lung 96.2% | HOP-92 NSCLC 74.1% | NCI-H522 lung 104% | A549/ATCC NSCLC 102% | 786-0 renal 94% | COLO 205 colon 105% | DU-145 prostate 107% | K-562 leukemia 105% | MALME-3M melanoma 94% | MDA-MB-231 breast 95.2% | RXF 393 renal 101% | SF-268 CNS 104% | SF-295 CNS 103% | SF-539 CNS 105% | UACC-257 melanoma 106% | M14 melanoma 94%

Cc1ccc(S(=O)(=O)NC(CCC(=O)Nc2ccccc2)C(=O)Nc2ccccc2)cc1 (centres undefined)
active: NCI-H23 lung -24.8% | NCI-H226 lung 6.72% | NCI-H322M lung -17% | NCI-H460 lung -4.49% | HOP-92 NSCLC -45.2% | NCI-H522 lung -71.8% | A549/ATCC NSCLC -19% | 786-0 renal -15.6% | COLO 205 colon -22.6% | DU-145 prostate 5.02% | K-562 leukemia 3.93% | MALME-3M melanoma -36.5% | MDA-MB-231 breast -30.1% | RXF 393 renal -24.6% | SF-268 CNS 8.46% | SF-295 CNS -3.31% | SF-539 CNS -75.6% | UACC-257 melanoma -18.4% | M14 melanoma 3.93%

Cc1nc(NC(=O)NC2CCCCC2)sc1C(=O)NN
inactive: NCI-H23 lung 101% | NCI-H226 lung 103% | NCI-H322M lung 101% | NCI-H460 lung 112% | A549/ATCC NSCLC 102% | 786-0 renal 113% | COLO 205 colon 119% | DU-145 prostate 109% | K-562 leukemia 154% | MDA-MB-231 breast 97.9% | RXF 393 renal 112% | SF-268 CNS 101% | SF-295 CNS 103% | SF-539 CNS 113% | UACC-257 melanoma 101% | M14 melanoma 94.9%
active: HOP-92 NSCLC -17.1% | NCI-H522 lung 0.452% | MALME-3M melanoma -7.04%

CCOc1nc(-c2ccccc2)cc2c(O)c(C(=O)N/N=C/c3ccccc3O)[nH]c(=O)c12
inactive: NCI-H23 lung 62.7% | NCI-H226 lung 106% | NCI-H322M lung 107% | NCI-H460 lung 107% | HOP-92 NSCLC 82.8% | NCI-H522 lung 81.9% | A549/ATCC NSCLC 85.3% | 786-0 renal 103% | COLO 205 colon 105% | DU-145 prostate 97.6% | K-562 leukemia 115% | MALME-3M melanoma 119% | MDA-MB-231 breast 101% | RXF 393 renal 81.3% | SF-268 CNS 79.6% | SF-295 CNS 103% | SF-539 CNS 117% | UACC-257 melanoma 88.6% | M14 melanoma 101%
